# Results: PubChem BioAssay
# Inconclusive results are not listed. The source made the active and inactive calls. Unless noted, the limit is not given here; nearly all actives have AC50 up to about 26 µM.
# Columns and labels:
# [1] = viability loss in pontine glioma line – cell-based, SU-DIPG-XVII, MIPE5.0, CellTiter-Glo, qHTS, dose response (AID 1347060); conditions: CellTiter-Glo ATP luminescence;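 also: cells exposed to compound for 48 hours before viability readout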
# [2] = viability loss in pontine glioma line – cell-based, SU-DIPG-XIII, MIPE4.0, CellTiter-Glo, qHTS, dose response (AID 1347061; cut-off not given, nearly all actives have AC50 up to about 37 µM;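 also: cells exposed to compound for 48 hours before readout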); conditions: CellTiter-Glo ATP luminescence
# [3] = viability loss in pontine glioma line – cell-based, JHH-DIPG-1, MIPE4.0, CellTiter-Glo, qHTS, dose response (AID 1347062; cut-off not given, nearly all actives have AC50 up to about 27 µM;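 also: cells exposed to compound for two days before readout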); conditions: JHH-DIPG-1 viability, CellTiter-Glo ATP luminescence
# [4] = viability loss in pontine glioma line – cell-based, SU-DIPG-IV, MIPE4.0, CellTiter-Glo, qHTS, dose response (AID 1347063; cut-off not given, nearly all actives have AC50 up to about 30 µM;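 also: compound exposure lasted 48 hours before the viability readout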); conditions: CellTiter-Glo ATP luminescence
# [5] = viability loss in pontine glioma line – cell-based, SU-DIPG-XIII, MIPE5.0, CellTiter-Glo, qHTS, dose response (AID 1347064; cut-off not given, nearly all actives have AC50 up to about 23 µM;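 also: cells exposed to compound for 48 hours before the viability read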); conditions: CellTiter-Glo ATP luminescence
# [6] = viability loss in pontine glioma line – cell-based, SU-DIPG-XXV, MIPE5.0, CellTiter-Glo, qHTS, dose response (AID 1347065); conditions: CellTiter-Glo ATP luminescence;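 also: cells exposed to compound for 48 hours before ATP readout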
# [7] = growth inhibition of DIPG cells – cell-based, MIPE4.0 library, CellTiter-Glo luminescence, qHTS (AID 1347066; cut-off not given, nearly all actives have AC50 up to about 30 µM;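 also: cells exposed to compound for 48 hours before readout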); conditions: SU-DIPG-VI viability, CellTiter-Glo ATP luminescence
# [8] = JHH-DIPG-1 glioma cell viability, MIPE5.0 library, CellTiter-Glo luminescence, qHTS (AID 1347067); conditions: JHH-DIPG-1 glioma viability, CellTiter-Glo ATP luminescence;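 also: cells exposed to compound for 48 hours before readout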
# [9] = growth inhibition of DIPG cells – cell-based, MIPE5.0 library, qHTS (AID 1347068; cut-off not given, nearly all actives have IC50 up to about 30 µM;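 also: cells exposed to compound for 48 hours before viability readout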); conditions: SU-DIPG-XXV viability
# [10] = viability loss with induced miR-34 in A549 – imaging, A549 dox-inducible miR-34, nuclei and caspase counts, primary screen (AID 1347080;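 active = compounds whose cell count with miR-34 switched on is under 0.7 times the count with it off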); conditions: A549 miR-34 inducible, Hoechst nuclei count, 48 h
# [11] = MELAS cybrid and Rieske KO viability enhancers – cell-based, MELAS cybrids, Rieske KO mouse fibroblasts, CellTiter-Glo, primary screen (AID 1508586;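 active = mean z-score across replicates of 1.96 or higher in either the MELAS or the Rieske mutant cell line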;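 also: z relative to plate mean and SD of compound and empty wells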); conditions: low glucose
# [12] = growth inhibition, single agent or in combination, cell-based, chromothripsis tumors, cisplatin or BGB combos (AID 1671449; in the data active = inhibition above about 80%;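 also: cells exposed for 96 hours; 0% = vehicle DMSO and 100% = killing by high DMSO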); conditions: LFS_MB_P medulloblastoma cells
# [13] = growth inhibition, single agent and combos, cell-based, chromothripsis tumors, cisplatin or BGB combos (AID 1671450; in the data active = inhibition above about 80%;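 also: cells exposed to compound for four days; 0% = vehicle DMSO and 100% = cell killing by high DMSO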); conditions: HDN33 neuroblastoma cells, stronger effect = higher value
# [14] = growth inhibition, single agents and combos, ICB984, cell-based, cisplatin or BGB combos, synergistic combos for chromothripsis tumors (AID 1671451; call rule not given here;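 also: cells exposed for 96 hours before readout; 0% = vehicle DMSO and 100% = killing by high DMSO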); conditions: ICB984 medulloblastoma cells, drug combinations, stronger effect = higher value
# [15] = growth inhibition, single agents and combos, HTB85, cell-based, BGB or cisplatin IC20 combos, synergistic combos for chromothripsis tumors (AID 1671453; in the data active = inhibition above about 80%;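 also: cells exposed for 96 hours before readout; 0% = vehicle DMSO and 100% = high DMSO killing control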); conditions: HTB85 osteosarcoma cells, drug combinations, stronger effect = higher value
# [16] = growth inhibition, MDA-MB-436, cell-based, BGB or cisplatin combos, synergistic combos for chromothripsis tumors (AID 1671458; call rule not given here;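 also: cells exposed for 96 hours; 0% = vehicle DMSO and 100% = killing by high DMSO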); conditions: MDA-MB-436 breast carcinoma growth inhibition, drug combinations, stronger effect = higher value
# [17] = BT084 cell growth, single and combined drugs, ICGC_MB145, cisplatin and BGB IC40 combos (AID 1671461; in the data active = inhibition above about 80%;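 also: cells exposed to drugs for 96 hours; 0% = vehicle DMSO and 100% = high DMSO full killing control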); conditions: BT084 medulloblastoma cells, drug combinations, stronger effect = higher value
# [18] = RCMB18 cell growth, single agent and combined, cisplatin and BGB IC40 combos (AID 1671462; in the data active = inhibition above about 80%;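 also: cells exposed to compound for four days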); conditions: RCMB18 medulloblastoma cells, stronger effect = higher value
# [19] = stronger effect = lower value, cell number ratio, induced over uninduced
# [20] = measured here: relative caspase fold change +Dox/-Dox
# [21] = measured here: total cells with miR-34 induction, stronger effect = lower value
# [22] = measured here: total cells without miR-34 induction
# [23] = MELAS cybrid survival, CellTiter-Glo 48 h, stronger effect = higher value
# [24] = Rieske KO mouse fibroblast survival, CellTiter-Glo 72 h
smiles,measurement,setting,value
Clc1ccc(C(c2ccc(Cl)cc2)n2cc[n+](CC(OCc3ccc(Cl)cc3Cl)c3ccc(Cl)cc3Cl)c2)cc1 (stereo not given),AC50,[1],2950 nM (active)
same,AC50,[2],23500 nM (active)
same,AC50,[3],16600 nM (active)
same,AC50,[4],9350 nM (active)
same,AC50,[5],2630 nM (active)
same,AC50,[6],2350 nM (active)
same,AC50,[7],13200 nM (active)
same,AC50,[8],2630 nM (active)
same,IC50,[9],3720 nM (active)
Nc1ncnc2c1c(-c1cnc3[nH]ccc3c1)nn2C1CCCC1,AC50,[1],934 nM (active)
same,AC50,[2],3720 nM (active)
same,AC50,[3],6620 nM (active)
same,AC50,[4],296 nM (active)
same,AC50,[5],1320 nM (active)
same,AC50,[6],661 nM (active)
same,AC50,[7],4690 nM (active)
same,AC50,[8],1660 nM (active)
same,IC50,[9],1660 nM (active)
same,fold change,[10]; [19],0.933 (inactive)
same,fold change,[10]; [20],0.447
same,cell count,[10]; [21],1360
same,cell count,[10]; [22],1460
same,z-score,[11]; [23],2.61 (active)
same,z-score,[11]; [24],-3.58
same,inhibition,"[12]; at 0.5 µM, stronger effect = higher value",-21.6% (inactive)
same,inhibition,"[12]; measured here: combination with BGB IC20, at 0.005 µM",-12.8%
same,inhibition,"[12]; measured here: combination with BGB IC40, at 0.005 µM",-34.4%
same,inhibition,"[12]; measured here: combination with BGB IC40, at 0.05 µM",-33.1%
same,inhibition,"[12]; measured here: combination with cisplatin, at 0.5 µM, stronger effect = higher value",-37.9%
same,inhibition,"[12]; measured here: combination with cisplatin, at 5 µM, stronger effect = higher value",101%
same,inhibition,"[13]; BGB combo, at 5 µM",93.7%
same,inhibition,[13]; at 0.5 µM,34.8% (inactive)
same,inhibition,"[13]; cisplatin combo, at 5 µM",89.8%
same,inhibition,"[13]; measured here: with BGB IC20 combination, at 0.5 µM",27.9%
same,inhibition,"[13]; measured here: with cisplatin IC20 combination, at 0.5 µM",38.9%
same,inhibition,"[13]; single agent, at 5 µM",94.1%
same,inhibition,"[14]; BGB IC20 combo, at 0.005 µM",3.47%
same,inhibition,"[14]; BGB IC40 combo, at 0.005 µM",0.136%
same,inhibition,"[14]; BGB IC40 combo, at 0.05 µM",75.2%
same,inhibition,[14]; at 0.5 µM,-26.8% (inactive)
same,inhibition,"[14]; cisplatin combo, at 0.05 µM",74.3%
same,inhibition,"[14]; cisplatin combo, at 0.5 µM",-46.2%
same,inhibition,"[14]; cisplatin combo, at 5 µM",-4.06%
same,inhibition,"[14]; measured here: 5 uM single agent, at 5 µM",-4.21%
same,inhibition,[15]; at 0.5 µM,49.5% (inactive)
same,inhibition,"[15]; measured here: with BGB IC20, at 0.5 µM",55.4%
same,inhibition,"[15]; measured here: with BGB IC20, at 5 µM",97.6%
same,inhibition,"[15]; measured here: with cisplatin IC20, at 0.5 µM",38.8%
same,inhibition,"[15]; measured here: with cisplatin IC20, at 5 µM",94.1%
same,inhibition,"[15]; single agent, at 5 µM",95.9%
same,inhibition,[16]; at 0.5 µM,-11.6% (inactive)
same,inhibition,"[16]; measured here: BGB combination, at 0.5 µM",0.573%
same,inhibition,"[16]; measured here: BGB combination, at 5 µM",42.9%
same,inhibition,"[16]; measured here: cisplatin combination, at 0.5 µM",-39.3%
same,inhibition,"[16]; measured here: cisplatin combination, at 5 µM",36.2%
same,inhibition,[17]; at 0.5 µM,26.7% (inactive)
same,inhibition,"[17]; cisplatin combination, at 0.5 µM",42.3%
same,inhibition,"[17]; cisplatin combination, at 5 µM",38.7%
same,inhibition,"[17]; measured here: BGB IC40 combination 0.05 uM, at 0.05 µM",-23%
same,inhibition,"[17]; single agent, at 5 µM",59.1%
same,inhibition,[18]; at 0.5 µM,1.21% (inactive)
same,inhibition,"[18]; cisplatin combo, at 5 µM",73.6%
same,inhibition,"[18]; measured here: BGB IC40 combination, at 0.05 µM",-7.03%
same,inhibition,"[18]; measured here: combination with cisplatin, at 0.5 µM",-23.9%
same,inhibition,"[18]; single agent, at 5 µM",64.6%
CC1(C)CC(=O)c2c(C(F)(F)F)nn(-c3ccc(C(N)=O)c(NC4CCC(O)CC4)c3)c2C1 (stereo not given),AC50,[1],118 nM (active)
same,AC50,[2],469 nM (active)
same,AC50,[3],166 nM (active)
same,AC50,[4],132 nM (active)
same,AC50,[5],148 nM (active)
same,AC50,[6],105 nM (active)
same,AC50,[7],148 nM (active)
same,AC50,[8],118 nM (active)
same,IC50,[9],186 nM (active)
same,fold change,[10]; [19],0.978 (inactive)
same,fold change,[10]; [20],0.783
same,cell count,[10]; [21],3040
same,cell count,[10]; [22],3110
same,z-score,[11]; [23],2.87 (active)
same,z-score,[11]; [24],-1.99
